The campaign covered roughly 69,000 compounds. Fewer than 10 were called active. Not shown: some 100% with an inconclusive outcome. The rule behind the calls is not given here. This is one part of the list.

The target of this assay is UDP-N-acetylglucosamine--peptide N-acetylglucosaminyltransferase 110 kDa subunit (Homo sapiens) (UniProt O15294). Kind of assay: O-Glc NAc Transferase (sOGT). As to conditions: sOGT fluorescence polarization UDP-GlcNAc probe displacement. The source says: NIH Molecular Libraries Screening Centers Network [MLSCN]
Chain of UDP-N-acetylglucosamine--peptide N-acetylglucosaminyltransferase 110 kDa subunit (Homo sapiens) (O15294 whole entry, looked up): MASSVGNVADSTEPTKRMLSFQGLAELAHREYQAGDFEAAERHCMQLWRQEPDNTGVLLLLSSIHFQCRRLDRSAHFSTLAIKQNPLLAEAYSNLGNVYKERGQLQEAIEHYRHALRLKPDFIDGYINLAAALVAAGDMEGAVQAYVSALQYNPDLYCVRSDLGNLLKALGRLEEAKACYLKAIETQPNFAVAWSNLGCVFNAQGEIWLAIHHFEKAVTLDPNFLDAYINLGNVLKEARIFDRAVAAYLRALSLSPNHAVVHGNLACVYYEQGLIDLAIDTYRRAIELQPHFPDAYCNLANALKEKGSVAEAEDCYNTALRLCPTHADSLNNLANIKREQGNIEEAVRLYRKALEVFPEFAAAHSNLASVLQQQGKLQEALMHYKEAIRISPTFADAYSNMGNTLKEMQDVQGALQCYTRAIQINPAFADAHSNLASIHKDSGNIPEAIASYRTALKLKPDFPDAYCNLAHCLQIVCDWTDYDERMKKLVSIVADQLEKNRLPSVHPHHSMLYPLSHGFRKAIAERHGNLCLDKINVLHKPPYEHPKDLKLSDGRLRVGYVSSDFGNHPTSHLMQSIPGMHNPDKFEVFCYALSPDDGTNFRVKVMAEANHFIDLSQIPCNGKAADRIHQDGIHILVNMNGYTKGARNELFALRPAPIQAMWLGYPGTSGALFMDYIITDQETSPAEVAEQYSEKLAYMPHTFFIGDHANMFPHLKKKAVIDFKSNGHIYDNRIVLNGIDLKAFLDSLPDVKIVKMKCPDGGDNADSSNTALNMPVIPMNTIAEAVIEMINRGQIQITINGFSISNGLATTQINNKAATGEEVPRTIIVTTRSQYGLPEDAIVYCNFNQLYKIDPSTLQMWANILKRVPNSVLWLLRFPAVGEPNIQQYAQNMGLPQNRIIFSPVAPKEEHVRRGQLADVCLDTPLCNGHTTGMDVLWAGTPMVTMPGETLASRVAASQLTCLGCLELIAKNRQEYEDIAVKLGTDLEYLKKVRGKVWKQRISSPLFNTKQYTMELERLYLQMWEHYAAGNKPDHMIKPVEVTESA
NIH Chemical Genomics Center [NCGC]
Suzanne Walker [Harvard Medical School]
OGT is the sole enzyme that mediates the attachment of O-GlcNAc groups to serine and threonine residues in the nucleus and cytoplasm of eukaryotic cells, and no specific inhibitors are known. This type of glycosylation is involved in signal transduction and plays a key role in many essential cellular processes. High O-GlcNAc levels have been correlated to insulin resistance and type 2 diabetes. In addition to elucidating the role of O-GlcNAc in cellular processes, inhibitors of OGT might be useful in studying and perhaps treating type 2 diabetes. Since HTS-amenable direct assay for OGT activity is currently unavailable, a simpler substrate-displacement screen was performed. The signal measured is based on the change in fluorescence polarization of a fluorescein-labeled UDP-GlcNAc upon displacement from its complex with OGT. Recombinant truncated version of the enzyme, sOGT, as well as labeled probe, were made available by Suzanne Walker and Benjamin Gross, Harvard Medical School.
NCGC Assay Protocol Summary:
20 mM phosphate buffer, pH 8.0, 0.01% Tween-20, 500 uM THP (Tris (hydroxypropyl) phosphine).
50 nM/1.5 uM sOGT /100 uM UDP in columns 3 and 4 as negative control (full inhibition of binding, 0 % activity).
50 nM probe/1.5 uM sOGT in columns 1, 2, 5-48. Titration of UDP control (from 40 mM, then 1:2) pin-transferred to column 2. Column 1 is neutral (100% activity).
Three uL of reagents were dispensed to 1536-well Greiner black plates. Compounds and controls (20 nL) were transferred via Kalypsys PinTool. The plates were incubated for 15 min at room temperature, and then read on ViewLux (Perkin-Elmer) High-throughput CCD imager using fluorescein polarization filter set and 45 seconds exposure time. During dispense, reagent bottles were kept submerged into 4 deg C water bath and all liquid lines were covered with aluminum foil to minimize probe and protein degradation.
Keywords: NIH Roadmap, MLSCN, MLI, MLSMR, sOGT, qHTS, NCGC
On the technique in general: In fluorescence polarisation assays a small probe gives low polarisation when free and higher when bound to something large.
For `O=C(O)C1=CC(=C(c2ccc(O)c(C(=O)O)c2)c2ccc(O)c(C(=O)O)c2)C=CC1=O`, the Potency was 21.8 µM (active).
With `CCCn1c(=O)c(C)cn2nc(N)nc12` the figure was 31.1 µM (active).
Next, `CCCCCCCCCCCCC/C=C\[C@@H](O)[C@H](CO)NC(C)=O`: 25.2 µM (active).
With `Cc1cc(-c2ccc(N=Nc3ccc4c(S(=O)(=O)O)cc(S(=O)(=O)O)c(N)c4c3O)c(C)c2)ccc1N=Nc1ccc2c(S(=O)(=O)O)cc(S(=O)(=O)O)c(N)c2c1O` the figure was 43.7 µM (active); with `Nc1c(S(=O)(=O)O)cc(Nc2ccc(Nc3nc(Cl)nc(Nc4ccc(S(=O)(=O)O)cc4)n3)c(S(=O)(=O)O)c2)c2c1C(=O)c1ccccc1C2=O`, 22.3 µM (active).

The record behind these values is PubChem BioAssay AID447 (National Center for Advancing Translational Sciences (NCATS), 2006).
